Source: PubChem BioAssay (EPA / NIEHS)
Where “and” joins values, the source holds several entries; their conditions need not be identical. Equal values may be shown once. Records with an inconclusive call do not appear. A structure can be active in one record and inactive in another. Calls of active or inactive are those of the source. The calls were made as follows, unless noted: active = hit-call score of the fitted dose curve at least 0.9, where 1 is the maximum; inactive = score below 0.9.

Experiments:
[1] = APR_HepG2_CellCycleArrest_1hr: Apredica 1-hour HepG2 Assay for Cell Cycle Arrest (AID 2282666); details: high-content imaging, actives raise or lower the signal
Method in brief: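 HepG2 cells exposed for 1 h to 0.39–200 uM compound (0.5% DMSO). Fixed, Hoechst-stained nuclei imaged by ArrayScan; DNA content quantified by Cell Cycle analysis; bidirectional fit against DMSO.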

[2] = ACEA_ER_80hr: ACEA Biosciences xCELLigence Real-Time Cell Analysis on Estrogen Receptor Agonism for Proliferation (AID 2282667; active = hit-call score of the fitted dose curve at least 0.9, where 1 is the maximum); details: T47D proliferation, impedance (xCELLigence), 80 h
Method in brief: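 Estrogen-driven proliferation is captured as electrode impedance in T47D cells 80 h after compound addition. Test articles ran at 8 concentrations, 1:4 dilutions from 100 uM final, in two replicate plates.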

[3] = APR_HepG2_NuclearSize_1hr: Apredica 1-hour HepG2 Assay for Nuclear Size (AID 2282670); details: high-content imaging, actives raise or lower the signal
Method in brief: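 HepG2 cells dosed 1 hr with 0.39–200 uM compound (0.5% DMSO), formaldehyde-fixed, Hoechst 33342-stained and imaged at 20x; nuclear diameter from nuclear stain, fitted bidirectionally against DMSO.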

[4] = APR_HepG2_p53Act_1hr: Apredica 1-hour HepG2 Assay for p53 Activation (AID 2282671); details: high-content imaging, actives raise or lower the signal
Method in brief: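 HepG2 cells treated 1 h with compound at 0.39–200 uM (10 concentrations, duplicate) in 0.5% DMSO. Formaldehyde-fixed, permeabilised cells immunostained for p53 with Hoechst 33342; high-content imaging, bidirectional fit versus DMSO.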

[5] = APR_HepG2_MitoMembPot_1hr: Apredica 1-hour HepG2 Assay for Mitochondrial Membrane Potential (AID 2282675); details: imaging, actives raise or lower the signal
Method in brief: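 HepG2 cells dosed 1 hour with 0.39–200 uM compound in duplicate, 0.5% DMSO final. MitoTracker Red CMXRos (250 nM, 30 min) loaded before formaldehyde fixation; fluorescence quantified by high-content imaging, bidirectional fitting versus DMSO.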

[6] = APR_HepG2_CellCycleArrest_24hr: Apredica 24-hour HepG2 Assay for Cell Cycle Arrest (AID 2282905); details: imaging, actives raise or lower the signal;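 also: cell cycle arrest scored as ratio of 2N to 4N nuclear DNA content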
Method in brief: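 Compounds at 0.39–200 uM (0.5% DMSO) for 24 h, then fixed and Hoechst 33342 stained. Cell-cycle analysis of nuclear DNA content by high-content imaging, fitted bidirectionally versus DMSO.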

[7] = APR_HepG2_StressKinase_1hr: Apredica 1-hour HepG2 Assay for Stress Kinase (AID 2282906); details: HepG2 stress kinase (phospho-c-Jun) imaging, actives raise or lower the signal
Method in brief: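 HepG2 cells dosed 0.39-200 uM (0.5% DMSO) for 1 h, then formaldehyde-fixed. Stress kinase read by phospho-c-Jun immunofluorescence using high-content imaging; bidirectional fit vs DMSO.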

[8] = APR_HepG2_NuclearSize_24hr: Apredica 24-hour HepG2 Assay for Nuclear Size (AID 2282907); details: high-content imaging, actives raise or lower the signal
Method in brief: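 HepG2 cells exposed 24 h to compounds at 0.39–200 uM (0.5% DMSO), fixed, Hoechst 33342 stained and imaged at 20x; nuclear diameter measured by automated image analysis, fitted bidirectionally against DMSO controls.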

[9] = APR_HepG2_CellLoss_24hr: Apredica 24-hour HepG2 Assay for Cell Loss (AID 2282908); details: high-content imaging;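 as to AC50: fit in both directions so a hit may be cell loss or gain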
Method in brief: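 HepG2 cells exposed 24 hr to 0.39–200 uM compound in duplicate at 0.5% v/v final DMSO. Cells fixed in 3.7% formaldehyde and Hoechst 33342-stained. Cell number came from nuclear imaging at 20x. Bidirectional fit versus DMSO.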

[10] = APR_HepG2_MicrotubuleCSK_24hr: Apredica 24-hour HepG2 Assay for Microtubule CSK Stabilty (AID 2282909); details: HepG2 microtubule cytoskeleton imaging, actives raise or lower the signal
Method in brief: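 HepG2 cells were treated 24 hr with compound at 0.39–200 uM in duplicate (0.5% DMSO final), then fixed and permeabilized. Alpha-tubulin immunofluorescence was imaged by high-content microscopy, with bidirectional fitting against DMSO and taxol as positive control.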

[11] = APR_HepG2_MitoticArrest_24hr: Apredica 24-hour HepG2 Assay for Mitotic Arrest (AID 2282910); details: high-content imaging, actives raise or lower the signal
Method in brief: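 Compounds are dosed onto HepG2 cells across ten concentrations up to 200 uM for 24 hr. Cells are then fixed in 3.7% formaldehyde, permeabilised, and labelled for phospho-histone H3 and nuclei; images are scored by cell cycle analysis and fitted bidirectionally relative to DMSO.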

[12] = APR_HepG2_MitoMembPot_24hr: Apredica 24-hour HepG2 Assay for Mitochondrial Membrane Potential (AID 2282911); details: imaging, actives raise or lower the signal
Method in brief: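 Mitochondrial dye uptake (MitoTracker Red CMXRos, 250 nM, 30 min pre-fixation) in HepG2 after 24 hr compound exposure, 0.39–200 uM; ArrayScan images at 20x, activity fitted in both directions relative to DMSO.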

[13] = APR_HepG2_MitoMass_24hr: Apredica 24-hour HepG2 Assay for Mitochondrial Mass (AID 2282912); details: high-content imaging, actives raise or lower the signal
Method in brief: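 HepG2 cells exposed 24 hr to 0.39–200 uM compound, 0.5% v/v DMSO, in duplicate. Stained before fixation with 250 nM MitoTracker Red CMXRos for 30 min, then imaged at 20x with Hoechst nuclei. Fitted in both directions against DMSO.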

[14] = APR_HepG2_p53Act_24hr: Apredica 24-hour HepG2 Assay for p53 Activation (AID 2282913); details: high-content imaging, actives raise or lower the signal;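 also: p53 protein immunofluorescence averaged per cell in HepG2 with Hoechst nuclei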
Method in brief: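 Following 24 hr dosing of HepG2 at 0.39–200 uM, the cells undergo formaldehyde fixation, Triton permeabilization and multiplexed antibody labeling that includes p53 (Cy5). Signal from the imaging is referenced to DMSO solvent controls.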

[15] = APR_HepG2_CellCycleArrest_72hr: Apredica 72-hour HepG2 Assay for Cell Cycle Arrest (AID 2282914); details: high-content imaging, actives raise or lower the signal
Method in brief: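 Using multiplexed high-content imaging, HepG2 nuclei stained with Hoechst 33342 (2 ug/mL) were analysed for DNA content after fixation and permeabilization. Treatment lasted 72 hr across 0.39–200 uM in duplicate with final DMSO 0.5% v/v; DMSO served as negative control.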

[16] = APR_HepG2_MicrotubuleCSK_1hr: Apredica 1-hour HepG2 Assay for Microtubule CSK Stabilty (AID 2282669); details: HepG2 microtubule cytoskeleton imaging, actives raise or lower the signal
Method in brief: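 HepG2 cells exposed 1 h to 0.39–200 uM compound (0.5% DMSO, duplicates), then formaldehyde-fixed, permeabilized and immunostained for alpha-tubulin with Hoechst nuclei. Imaged by ArrayScan high-content analysis; bidirectional fit versus DMSO.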

[17] = APR_HepG2_MitoMass_1hr: Apredica 1-hour HepG2 Assay for Mitochondrial Mass (AID 2282674); details: high-content imaging, actives raise or lower the signal
Method in brief: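 HepG2 cells dosed 1 hr with 0.39-200 uM compound (0.5% DMSO), duplicate wells. Mitochondria stained with 250 nM MitoTracker Red CMXRos for 30 min before formaldehyde fixation, imaged at 20x by ArrayScan; bidirectional fit versus DMSO.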

[18] = APR_HepG2_CellLoss_1hr: Apredica 1-hour HepG2 Assay for Cell Loss (AID 2282668); details: high-content imaging;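 also: curves fitted both ways against DMSO so gain or loss of cells counts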
Method in brief: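 HepG2 cells were treated for 1 h with compound at 0.39–200 uM, in duplicate, in 0.5% DMSO. After formaldehyde fixation, Hoechst 33342-stained nuclei were imaged on an ArrayScan to count cells. Data were fitted bidirectionally versus DMSO.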

[19] = APR_HepG2_MitoticArrest_1hr: Apredica 1-hour HepG2 Assay for Mitotic Arrest (AID 2282672); details: high-content imaging, actives raise or lower the signal
Method in brief: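 HepG2 cells exposed 1 hr to compounds at 0.39–200 uM (0.5% v/v DMSO final), then fixed in 3.7% formaldehyde and immunostained for phospho-histone H3 with Hoechst 33342. Mitotic arrest scored by automated fluorescence imaging, fitted bidirectionally versus DMSO.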

[20] = APR_HepG2_P-H2AX_1hr: Apredica 1-hour HepG2 Assay for H2AX Phosphorylation (AID 2282673); details: high-content imaging, actives raise or lower the signal
Method in brief: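 HepG2 dosed 1 hr at 0.39-200 uM (0.5% DMSO final), duplicate. Fixed in 3.7% formaldehyde, Triton permeabilized, immunostained for phospho-histone H2A.x (1:200) with Hoechst 33342; ArrayScan 20x imaging, bidirectional fit vs DMSO.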

Measured: AC50

CC(C)(C)c1ccc(CSc2cnn(C(C)(C)C)c(=O)c2Cl)cc1
active: [2] 4.06 nM | [6] 16.1 µM | [9] 2.58 µM | [15] 16.1 µM
not listed: [16] | [17] | [18] | [19] | [20]
inactive: all other assays above

C=CCC1=C(C)C(OC(=O)C2C(C=C(C)C)C2(C)C)CC1=O (stereo not drawn)
active: [5] 100 µM | [8] 53.2 µM | [9] 55.8 µM [middle of 4 runs] | [10] 30.6 µM and 29.7 µM | [11] 35.4 µM and 43.3 µM and 46.9 µM | [13] 29 µM and 48.5 µM and 56.1 µM | [14] 42 µM | [15] 34.4 µM
inactive: [1] | [2] | [3] | [4] | [6] | [7] | [8] | [10] | [11] | [13] | [14] | [15]

N#CC(CCc1ccc(Cl)cc1)(Cn1cncn1)c1ccccc1 (stereo not drawn)
active: [9] 102 µM | [10] 104 µM | [11] 106 µM | [14] 103 µM
not listed: [12] | [16] | [17] | [18] | [19] | [20]
inactive: all other assays above

CN(C)C(=S)SSC(=S)N(C)C
active: [2] 2060 nM | [7] 3.07 µM | [9] 2.3 µM | [10] 17.6 µM | [15] 0.039 µM
not listed: [12] | [16] | [17] | [18] | [19] | [20]
inactive: all other assays above

CCCCNC(=O)OCC#CI
active: [4] 54.5 µM | [17] 47.8 µM and 60.6 µM | [9] 2.6 µM and 6.77 µM | [10] 14.7 µM | [12] 119 µM and 41 µM
inactive: [1] | [16] | [3] | [4] | [5] | [6] | [7] | [8] | [10] | [11] | [13] | [14] | [15]

COc1nc(C)nc(NC(=O)NS(=O)(=O)c2ccccc2Cl)n1
not listed: [2] | [12] | [17]
inactive: all other assays above
